Results filed as inconclusive are left out. Activity calls are given as the source filed them. The call rests on the fitted dose curve; in most records, active means well fitted curve in either direction with a large enough effect (not every such curve was filed as active); inconclusive means small, poorly fitted or top-dose-only effect, or another doubt; inactive means flat fitted curve, though single readings scatter.

A short description of the test: AP1 Signaling Pathway (AID 357).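 Further: ME-180 reporter cells stimulated with EGF at its EC50 level.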 The following applies: ME-180 (cervical carcinoma) AP-1-bla reporter, EGF-induced, beta-lactamase ratio, 5 h; series mostly up to 17.2 µM. Summed up:
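A ratiometric CCF4 readout (405 nm excitation; 460 and 530 nm emission) quantified AP-1-driven beta-lactamase in ME-180 cells after 5 h with compound and EC50 EGF; AC50 values were derived for activators and inhibitors.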
Take `Fc1ccc(C(OCCN2CCN(CCCc3ccccc3)CC2)c2ccc(F)cc2)cc1`: the result was inactive.
Turning to `CC(CCc1ccccc1)NC(C)C(O)c1ccc(O)cc1` (centres undefined), the outcome was inactive.
Consider `Cc1ncc(CNC(=O)N(CCCl)N=O)c(N)n1`, for which the outcome was inactive.
Turning to `CC[N+]1(C)CCCC(OC(=O)C(O)(c2ccccc2)c2ccccc2)C1` (centres undefined), the result was inactive.
With `c1ccc2c(c1)OCC(C1=NCCN1)O2` (centres undefined), the outcome was inactive.
Then `CCN(CC)C(=O)N[C@@H]1C=C2c3cccc4[nH]cc(c34)C[C@@H]2N(C)C1`, with “inactive”.
As for `Clc1ccc(COC(Cn2ccnc2)c2ccc(Cl)cc2Cl)cc1` (centres undefined), the result was inactive.
Regarding `O=P1(NCCCl)OCCCN1CCCl` (centres undefined), the outcome was inactive.
As for `CN(C)[C@@H]1C(=O)C(C(N)=O)=C(O)[C@@]2(O)C(=O)C3=C(O)c4c(O)cccc4[C@@](C)(O)[C@H]3C[C@@H]12`, the entry is “inactive”.

The values are drawn from PubChem BioAssay (NCATS).
